Sampled rows, rich in hits. Any-hit rate of the full collection: about 2.3%.
S2 tox – Viability Counterscreen for Primary qHTS for Inhibitors of ATXN expression; Potency, µM (top dose mostly 56.7 µM), hits mostly cytotoxic; 0.49% of 400,000 active; S2 cells (HEK-293 line with an ATXN2-luciferase reporter) viability, CellTiter-Fluor protease fluorescence, 24 h; further: nearly all actives have a fitted effect of over 40% in size
TGFb inhibitor – qHTS for Inhibitors of TGF-b; Potency, µM (highest dose often 46.1 µM), inactives show top-dose activity, negative = inhibition, actives largely listed as inhibitors; 1.2% of 410,000 active; HepG2 CAGA-GFP TGF-b/SMAD3 reporter, GFP fluorescence, 18 h; TGF-beta stimulated, 500 pg/mL final; further: on the % scale 0 is the no-effect control and ±100 the full control effect; nearly all actives have a fitted effect of over 65% in size
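Inhibition of TGF-beta-driven CAGA-GFP reporter expression in HEPG2 cells is measured by cellular GFP fluorescence after 18 h stimulation with 500 pg/mL recombinant TGF-beta in 1% FBS medium at 37 degrees C.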
ATXN2 expr inh – Primary qHTS for Inhibitors of ATXN expression | 0.72% of 360,000 active | HEK-293 ATXN2-luciferase reporter, luminescence, 24 h | Potency, µM (titrated, usually from 57 µM), without a hit: at the highest dose activity change, negative = inhibition, actives largely listed as inhibitors; further: on the % scale 0 is the no-effect control and ±100 the full control effect; nearly all actives have a fitted effect of over 55% in size
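qHTS (up to 57 uM final) was run with 24 h compound exposure of reporter cells at 37 °C. Each well was multiplexed: SteadyGlo luminescence measured ATXN2-luciferase expression after a fluorogenic Gly-Phe-AFC viability readout (25 uM final).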
HepG2 tox-1 – qHTS for Inhibitors of TGF-b: Cytotox Counterscreen | Potency, µM (series often up to 46.1 µM), for the others: at the top dose activity change, negative = cytotoxicity, usual class: cytotoxic | 0.76% of 410,000 active | AID 588856, 2011 | HepG2 CAGA-GFP viability, ATP luminescence, 18 h
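CellTiter-Glo luminescence gave cytotoxicity after 18 hours at 37 degrees C. The cells were HepG2 CAGA-GFP in 1% FBS DMEM, stimulated with 500 pg/mL TGF-beta after compound addition. %Activity was normalised to no-cell wells (complete cell-killing) and DMSO (no toxicity), and curves were fitted and classified.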
TGFb confirm – qHTS for Inhibitors of TGF-b: Confirmation of Cherry Picks; shares compounds with TGFb inhibitor; HepG2 CAGA-GFP TGF-b reporter, GFP fluorescence, 18 h; cells stimulated with TGF-beta, 500 pg/mL; Potency, µM (series often up to 46.1 µM), without a hit: top-dose activity, negative = inhibition, actives largely listed as inhibitors; 63% of 1,600 active; AID 720534, 2013; further: on the % scale 0 is the no-effect control and ±100 the full control effect; nearly all actives have a fitted effect of over 65% in size
HepG2 tox-2 – qHTS for Inhibitors of TGF-b: Cytotox Counterscreen for Cherry Picks. AID 720535, 2013. shares compounds with TGFb inhibitor. HepG2 CAGA-GFP viability, ATP luminescence, 18 h; cells stimulated with TGF-beta, 500 pg/mL. Potency, µM (series often up to 46.1 µM), inactives show at the top dose activity, negative = cytotoxicity, most hits filed as inhibitors. 27% of 1,600 active; further: on the % scale 0 is the no-effect control and ±100 the full control effect; nearly all actives have a fitted effect of over 70% in size
TGFb CCL64 inh – qHTS for Inhibitors of TGF-b: CCL64 Cells Orthogonal Assay for Cherry Picks; shares compounds with TGFb inhibitor; CCL64 CAGA-GFP reporter, TGF-b stimulated, GFP fluorescence, 18 h; Potency, µM (highest dose often 46.1 µM), for the others: top-dose activity, negative = inhibition, usual class: inhibitors; 41% of 1,600 active; further: nearly all actives have a fitted effect of over 65% in size
TGFb COP inh – qHTS for Inhibitors of TGF-b: Hit Validation in HepG2 Cells using COP promoter | 3% of 1,600 active | shares compounds with TGFb inhibitor | HepG2 COP-GFP TGF-b reporter, GFP fluorescence, 18 h; cells stimulated by added recombinant TGF-beta | Potency, µM (series often up to 46.1 µM), for inactives: at the top dose activity, negative = inhibition, actives largely listed as inhibitors; further: nearly all actives have a fitted effect of over 70% in size
Numbers without * were called inactive; ? = inconclusive; . = no result given; ! = not active in a repeat. The call rests on the fitted dose curve; in most records, active means well fitted curve in the direction sought with a large enough effect; inconclusive means small, poorly fitted or top-dose-only effect, or another doubt; inactive means no such curve, though single readings can be large; an effect the other way counts as inactive or inconclusive. Potency means the concentration at half of the fitted maximal effect.

SMILES | S2 tox | TGFb inhibitor | ATXN2 expr inh | HepG2 tox-1 | TGFb confirm | HepG2 tox-2 | TGFb CCL64 inh | TGFb COP inh
CCOC(=O)Nc1ccc(NCc2ccc(F)cc2)cc1N | . | . | -7% | . | . | . | . | .
CCOC(=O)c1cc(-c2ccccc2)n(CCCC(=O)Nc2ccc(C)c(C)c2)c1C | . | ? | . | -24% | . | . | . | .
Cc1ccc(N2C(=O)NC(=O)/C(=C\C=C\c3ccco3)C2=O)cc1C | 14µM* | 13µM* | 7.9µM* | -5% | 2.6µM* | 2.9µM* | 4.6µM* | ?
O=[N+]([O-])c1ccc(N(CCO)CCO)c2c1no[n+]2[O-] | . | 7.1µM* | . | -115% | 10µM* | 13µM* | 12µM* | ?
O=C1NCN(c2ccccc2)C12CCN(C(CCc1ccccc1)c1nnnn1Cc1ccccc1)CC2 (stereo not drawn) | ? | 18µM* | ? | -1% | 15µM* | ? | 12µM* | 76%
COc1ccc2[nH]c3c(c2c1)CCN1C(=O)C(CC(=O)NCc2cccc(C(F)(F)F)c2)C[C@H](C(=O)N2CCCCC2)[C@@]31C (stereo partly drawn) | ? | 10µM* | 0% | 2% | 8.2µM* | -17% | 4.6µM* | 3%
COc1ccc(CC2C(=O)NC(C)C(=O)N(C)C3C(=O)N(C)C(Cc4ccc(O)c(c4)Oc4ccc(cc4)C3O)C(=O)NC(C)C(=O)NC(C)C(=O)N2C)cc1 (stereo not drawn) | ? | -116% | 0.084µM* | -20% | 0.0065µM* | 1.6µM* | 0.012µM* | 5%
O=C1NCN(c2ccccc2)C12CCN(C(c1cc3ccccc3o1)c1nnnn1Cc1ccccc1)CC2 (stereo not drawn) | . | 14µM* | ? | 0% | 21µM* | -20% | 15µM* | 5%
CN1CCN(c2ccc([N+](=O)[O-])c3no[n+]([O-])c23)CC1 | . | 3.2µM* | 2.4µM*! | 8.9µM* | 4.1µM* | 5.2µM* | 3.3µM* | ?
C[C@H]1CNC(=O)c2c(C(=O)Nc3ccc(CNC(=O)OC(C)(C)C)cc3)ncn21 | ? | -33% | ? | -9% | . | . | . | .
CCOC(=O)[C@]12Cc3cc4c(cc3[C@H]1N(Cc1ccccc1)C(=O)c1ccccc12)OCO4 | ? | ? | ? | -10% | . | . | . | .
CC12CCC(O)CC1CCC1C2CCC2(C)C(C3=CC(=O)OC3)CCC12O (stereo not drawn) | ? | 4µM* | 0.84µM* | -33% | 16µM* | 2.6µM* | 1.3µM* | 56%
Cc1ccccc1C(=O)Nc1cc(-c2ccc(Cl)cc2)nn1-c1ccccc1 | ? | -2% | 1% | -1% | . | . | . | .
O=C1NCN(c2ccccc2)C12CCN(C(c1ccccc1)c1nnnn1Cc1ccccc1)CC2 (stereo not drawn) | ? | 11µM* | ? | 4% | 18µM* | -12% | 12µM* | -1%
O=C1NCN(c2ccccc2)C12CCN(C(CCc1ccccc1)c1nnnn1-c1ccc3c(c1)OCCO3)CC2 (stereo not drawn) | ? | 13µM* | 0% | 4% | ? | -7% | 4.1µM* | 6%
